The record followed here is PubChem BioAssay (NCATS).

A short description of assay [1]: Viability qHTS for spleen associated tyrosine kinase inhibitor (SYKi) naive MV4-11 cells (AID 1963823). Note: nearly all actives have a fitted effect of over 40% in size. Summed up: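 Compounds were dispensed acoustically onto plates, MV4-11 cells (SYKi-naive) added at 500 per well, and plates incubated 72 hr at 37 C. CellTiter-Glo was added and luminescence measured after 10 min.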
The nature of assay [2]: Viability qHTS for spleen associated tyrosine kinase inhibitor (SYKi) drug resistant MV4-11 cells (AID 1963824). Note: nearly all actives have a fitted effect of over 35% in size. Summed up: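 SYK-inhibitor-resistant MV4-11 AML cells were seeded at 500 per well onto compound and cultured 72 hours (37 °C, 5% CO2). CellTiter-Glo was then added, and after 10 min at room temperature, luminescence gave viability.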
Background: qHTS replaces the single test concentration by a dilution series.

The nature of assay [3]: Quantitative highthroughput screen to assess conditional lethalithy of NOMO1 cells grown in RPMI1640 with dialyzed fetal bovine serum (RPMI+ds) (AID 1963877).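 For Viability: series mostly up to about 46 µM; 100% = DMSO control wells and 0% = empty wells.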 Note: nearly all actives have a fitted effect of over 30% in size. Summed up: (§1)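 Each medium arm—HPLM with 10% dialyzed FBS, or RPMI1640 with 5 mM glucose and 10% untreated or dialyzed FBS—was screened against an 11-point, 3-fold compound titration for 48 h at 37 °C, with CellTiter-Glo luminescence as endpoint.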

A short description of assay [4]: Quantitative highthroughput screen to assess conditional lethalithy of SEM cells grown in Human Plasma-Like Medium with dialyzed fetal bovine serum (HPLM+ds) (AID 1963882). For Viability: series mostly up to about 46 µM. Note: nearly all actives have a fitted effect of over 35% in size. Summed up: as §1
Assay [5] can be described thus: Quantitative highthroughput screen to assess conditional lethalithy of SEM cells grown in RPMI1640 with unreated serum (RPMI+s) (AID 1963883).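 For Viability: 100% = DMSO wells and 0% = empty wells without cells.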 Note: nearly all actives have a fitted effect of over 35% in size. Summed up:
as §1

A short description of assay [6]: Quantitative highthroughput screen to assess conditional lethalithy of SEM cells grown in RPMI1640 with dialyzed fetal bovine serum (RPMI+ds) (AID 1963884).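 For Viability: series mostly up to about 46 µM; 100% = DMSO control wells and 0% = empty wells without cells.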 Note: nearly all actives have a fitted effect of over 35% in size. The procedure, abridged: as §1
Assay [7] is described as follows: Cellular viability qHTS for adrenocortical cancer (ACC) cell line NCI-H295R (AID 1963990). Note: nearly all actives have a fitted effect of over 60% in size. Summed up: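 Luminescent ATP read-out (CellTiter-Glo, 20 min RT) after 48 h drug exposure of NCI-H295R cells; a titration up to 46 uM final. Data normalized to doxorubicin (100% inhibition) and DMSO (0%); 4-parameter fit gives IC50, max response.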
The nature of assay [8]: Quantitative highthroughput screen to assess conditional lethalithy of NOMO1 cells grown in Human Plasma-Like Medium with dialyzed fetal bovine serum (HPLM+ds) (AID 1963878).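 For Viability: 100% = DMSO wells and 0% = empty wells on each plate.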 Note: nearly all actives have a fitted effect of over 35% in size. Summed up:
as §1

The nature of assay [9]: Quantitative highthroughput screen to assess conditional lethalithy of P12 Ichikawa cells grown in Human Plasma-Like Medium with dialyzed fetal bovine serum (HPLM+ds) (AID 1963879). For Viability: series mostly up to about 46 µM. Note: nearly all actives have a fitted effect of over 35% in size. Conditions: Potency: viability. Summed up:
as §1

A short description of assay [10]: Quantitative highthroughput screen to assess conditional lethalithy of P12 Ichikawa cells grown in RPMI1640 with untreated serum (RPMI+s) (AID 1963881).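 For Viability: series mostly up to about 46 µM; 100% = DMSO wells and 0% = empty wells without cells.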 Note: nearly all actives have a fitted effect of over 35% in size. Conditions: Potency: viability. Summed up:
as §1

Assay [11] can be described thus: Cellular viability qHTS for adrenocortical cancer (ACC) cell line SW-13 (AID 1963989).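 For activity (max response): cells grown in serum-free medium with ITS supplement; % is set by controls: 0 for no effect and ±100 for the full control effect.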 Note: nearly all actives have a fitted effect of over 65% in size. The note with it: SW-13 ACC cells viability, CellTiter-Glo, 48 h; activity (max response): stronger effect = lower value. The procedure, abridged:
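SW-13 cells in ITS-supplemented serum-free DMEM were plated overnight, then exposed for 48 h at 37C to compound titrations (up to 46 uM final). Viability was read by CellTiter-Glo luminescence; four-parameter logistic fits gave IC50 and efficacy.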

Assay [12] is described as follows: Quantitative highthroughput screen to assess conditional lethalithy of P12 Ichikawa cells grown in RPMI1640 with dialyzed fetal bovine serum (RPMI+ds) (AID 1963880).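 For Viability: 100% = DMSO wells and 0% = empty wells on each plate.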 Note: nearly all actives have a fitted effect of over 35% in size. The note with it: Potency: P12-Ichikawa viability. Summed up: as §1

Several values for one entry are separate records, joined by “and”; a condition that tells them apart may be missing. Equal entries are not always repeated. Records with an inconclusive call do not appear. Unmarked numbers belong to inactive results. Activity calls are given as the source filed them. Calls come from the whole dose curve; as a rule, active = well fitted curve in the direction sought with a large enough effect; inconclusive = small, poorly fitted or top-dose-only effect, or another doubt; inactive = no such curve, though single readings can be large; an effect the other way counts as inactive or inconclusive.
Potency is the fitted concentration of half-maximal effect.

Consider `COc1cc(C)c(Sc2cnc(NC(=O)c3ccc(CNC(C)C(C)(C)C)cc3)s2)cc1C(=O)N1CCN(C(C)=O)CC1` (centres undefined), for which the Potency is 2.63 µM (active) in [1]; 3.32 µM (active) in assay [2]; 20.9 µM (active) in [3]; 4.18 µM (active) in assay [4]; 4.18 µM (active) in assay [5]; 3.32 µM (active) in assay [6]. In addition, in assay [7], the Potency was 8.91 µM (active).

Turning to `OCCNC1CCCc2c1[nH]c1ccc(-c3ccccc3)cc21` (centres undefined), the Potency in assay [1] is 8.33 µM (active); in assay [2], 8.33 µM (active); in assay [8], 23.5 µM (active); in assay [9] it was 20.9 µM (active); in assay [10] it was 18.7 µM (active); in [5], 16.6 µM (active). For the same molecule, the Potency in assay [11] is 15.8 µM (active); in assay [7], 7.08 µM (active).

With `c1cnc2cc3c(cc2n1)C1CNCC3C1`, the Potency entry in assay [1], in [2], in [8], in assay [9], in assay [12] and in assay [4] was “inactive” in each case. The Potency entry in assay [5], in assay [6] and in assay [7] was “inactive” in each case. Also, in assay [11], the activity (max response) is 7.13% and 6.77%.

As for `Cn1cc(-c2[nH]c3cc(NC(=O)[C@H](N)C4CCCCC4)cc4c3c2C=NNC4=O)cn1`, the Potency in [1] was 0.0661 µM (active); in [2], 164 nM (active) and 83.3 nM (active); in assay [3], 5.26 µM (active); in [12] it was 6.62 µM (active); in [10] it was 7.43 µM (active); in assay [4], 2.96 µM (active). In addition, in assay [6], the Potency was 1.18 µM (active). In [7], the Potency entry was “inactive”.

As to `COc1cc2nc(N3CCN(C(=O)c4ccco4)CC3)nc(N)c2cc1OC`, the Potency was 10.3 µM (active) in [1]; 11.6 µM (active) in assay [2]; 13.2 µM (active) in assay [8]; 16.6 µM (active) in [9]; 9.35 µM (active) in [4]; 10.5 µM (active) in assay [5]. Also, the Potency in assay [6] is 7.43 µM (active). For the same molecule, the activity (max response) in [11] was -8.85%.

For `COc1cc2c(N3CCN(C(=O)Nc4ccc(OC(C)C)cc4)CC3)ncnc2cc1OCCCN1CCCCC1`, the Potency in assay [1] is 231 nM (active) and 235 nM (active); in assay [2], 366 nM (active) and 662 nM (active); in assay [3], 8.33 µM (active); in assay [12] it was 8.33 µM (active); in assay [5] it was 0.469 µM (active); in assay [6], 0.132 µM (active). The Potency entry in [7] was “inactive”.

In the case of `O=C(CN1C(=O)C2(CCCC2)NC[C@H]1c1cc(F)cc(F)c1)Nc1ccc2c(c1)C[C@@]1(C2)C(=O)Nc2ncccc21`, the Potency result in assay [1], in assay [9], in [12], in assay [10], in assay [4] and in [5] was “inactive” throughout. Further, the Potency in assay [2] is 18.6 µM (active); in [8], 20.9 µM (active). Further, the activity (max response) in [11] is -4.31%.

`CNC(=O)c1cc(Oc2ccc(NC(=O)Nc3ccc(Cl)c(C(F)(F)F)c3)cc2)ccn1`: the Potency in [1] is 0.0211 µM (active); in assay [2], 23.5 nM (active) and 59.6 nM (active) and 13 nM (active); in [3], 18.7 µM (active); in assay [7], 11.2 µM (active) and 10.3 µM (active).

For the molecule `C1CCC(C(CC2CCCCN2)C2CCCCC2)CC1` (centres undefined), the Potency in assay [1] is 2.95 µM (active); in [2] it was 2.95 µM (active); in [3] it was 23.5 µM (active); in assay [5], 11.8 µM (active); in assay [11], 7.08 µM (active); in assay [7], 7.08 µM (active).

In the case of `CC(C)c1cc(C(=O)N2Cc3ccc(CN4CCN(C)CC4)cc3C2)c(O)cc1O`, the Potency is 0.0332 µM (active) in assay [1]; 41.1 nM (active) and 52.5 nM (active) in assay [2]; 0.662 µM (active) in [3]; 0.398 µM (active) in assay [11]; 0.631 µM (active) in assay [7].

Consider `O=C(Nc1cccnc1)N1CCC(Cc2cccc(Oc3ccc(C(F)(F)F)cn3)c2)CC1`, for which the Potency in [1] was 3.66 µM (active) and 4.17 µM (active); in assay [2], 4.61 µM (active) and 3.72 µM (active); in assay [8], 8.33 µM (active); in assay [12], 4.18 µM (active); in assay [10] it was 3.72 µM (active); in assay [5], 2.96 µM (active). Moreover, the Potency is 15.8 µM (active) in assay [11] and 17.8 µM (active) in [7].

On to `CS(=O)(=O)c1cccc(CNc2nc(Nc3ccc4c(c3)CCC(=O)N4)ncc2C(F)(F)F)c1`, for which the Potency in [1] is 0.105 µM (active); in [2] it was 0.164 µM (active); in assay [3], 18.7 µM (active); in assay [4], 8.33 µM (active); in [5], 5.26 µM (active); in [6], 6.62 µM (active).

As for `Cc1ccc2nc(NCCN)c3ncc(C)n3c2c1`, the Potency in assay [1] is 2.31 µM (active); in [2] it was 4.61 µM (active) and 2.63 µM (active); in assay [3] it was 26.4 µM (active); in assay [4], 11.8 µM (active); in assay [5], 23.5 µM (active); in assay [6], 20.9 µM (active). Moreover, the figures for the Potency in assay [11] and in [7] were 6.31 µM (active) and 8.91 µM (active), respectively.

Regarding `Cn1c(=O)c2c(ncn2CC(O)CO)n(C)c1=O` (centres undefined), the Potency entry in assay [1], in assay [2], in assay [8], in assay [9], in assay [12] and in [10] was “inactive” in each case. The Potency entry in [4], in assay [5], in assay [6] and in assay [7] was “inactive” in each case. In addition, the activity (max response) in [11] was 9.53% and 9.36%.

As to `CCn1c(-c2nonc2N)nc2c(C#CC(C)(C)O)ncc(OC[C@H]3CCCNC3)c21`, the Potency in assay [1] is 16.6 µM (active); in [2], 7.42 µM (active); in assay [9], 0.0526 µM (active); in assay [4] it was 18.7 µM (active); in [5] it was 23.5 µM (active); in assay [6] it was 14.8 µM (active). Moreover, the Potency in [11] was 28.2 µM (active); in assay [7], 17.8 µM (active). In assay [3], the Potency entry is “inactive”.
